MITF TRPM1 inh: inhibitors of MITF-driven TRPM1 promoter in melanoma cells; inhibition, % at 12.5 µM; AID 488899; SK-MEL-5 TRPM1 promoter luciferase, 24 h; actives 0.83% (n = 330,000);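 active = mean inhibition across replicates of 60% or more, whatever share of single replicates reaches that level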
Shn3 inh set2: reduces Shn3 3'UTR luciferase signal in osteoblasts; actives 0.52% (n = 360,000); AID 588674; inhibition, % at 12.5 µM; Clone20 osteoblast Shn3 3'UTR firefly luciferase, 24 h;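 active = mean inhibition of at least 75% with every replicate also reaching 75%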;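 also: 0% = median of neutral control wells and 100% = pilot-screen positive control compound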
Peg3 promoter: inhibitors of Peg3 promoter | HeLa PEG-Prom luciferase reporter, luminescence, overnight | inhibition, % at 20 µM | actives 1.7% (n = 360,000) | AID 588405;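 active = inhibition of at least 50% at 20 µM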
LMP1 NFkB inh: inhibitors of Epstein-Barr LMP1-induced NF-kappaB reporter; LMP1-induced NF-kappaB luciferase reporter cells, luminescence; inhibition, % at 12.5 µM; actives 0.69% (n = 350,000); in the data active = inhibition above about 41%;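 also: 0% = neutral control wells and 100% = reference inhibitor control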
HIF-2a block: blocks HIF-2a reporter activity. actives 0.72% (n = 360,000). 786-0 RCC cells HIF-2a reporter, luciferase luminescence, overnight. inhibition, % at 18.8 µM;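 active = inhibition of the luminescence signal of 40% or more relative to plate controls, in a single-dose primary screen at 18.75 µM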
PAX8 reporter: PAX8 transcriptional activity inhibition. RMG-I TPO-luciferase reporter, SteadyGlo, 24 h. inhibition, % at 12.6 µM. actives 1.2% (n = 360,000);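 active = mean replicate inhibition at least 60% with every replicate also reaching 60%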;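 also: luciferase light reporting Pax8 driven TPO promoter activity; plate controls were median of neutral control wells for no effect and mitoxantrone controls for full effect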
* = called active by the depositor. Sampled rows, rich in hits. Any-hit rate of the full collection: about 2.8%.

For CC1(C)CC2CC(C)(CN2S(=O)(=O)c2ccc(C(=O)Nc3ccc(S(=O)(=O)N4CCOCC4)cc3)cc2)C1 (stereo not given) the results were MITF TRPM1 inh 12, Shn3 inh set2 79, Peg3 promoter 26, LMP1 NFkB inh -5, HIF-2a block 22 and PAX8 reporter 83*.
`COc1ccc2c3c(n(C)c2c1)[C@H](CO)N(Cc1ccccc1OC)CC31CCN(C(=O)C2CC2)CC1` gave PAX8 reporter 9.
Screening CCC(=O)NC(c1ccccc1OC)c1ccc2cccnc2c1O (stereo not given) returned MITF TRPM1 inh 66*, Shn3 inh set2 89*, Peg3 promoter 47, LMP1 NFkB inh 65* and HIF-2a block 13.
CN1C=C/C(=C\c2cc[n+](C)c3ccccc23)c2ccccc21 was read as MITF TRPM1 inh 77*, Shn3 inh set2 69, Peg3 promoter 11, LMP1 NFkB inh 35, HIF-2a block -13 and PAX8 reporter 97*.
For Cc1ccc(-c2nc(N)c3c(-c4ccc(C)cc4)nn(C(C)(C)C)c3n2)cc1 the results were MITF TRPM1 inh 12, Shn3 inh set2 -11, Peg3 promoter 1, LMP1 NFkB inh 0 and HIF-2a block 2.
Screening COCC#Cc1ccc2c(c1)O[C@@H](CN(C)C(=O)COC)[C@H](C)CN([C@@H](C)CO)S2(=O)=O returned PAX8 reporter 10.
For Cc1cccc(Nc2nc(N)nc(CN3CCC(C(N)=O)CC3)n2)c1C the results were MITF TRPM1 inh 9, Shn3 inh set2 -10, Peg3 promoter 17, LMP1 NFkB inh -2 and HIF-2a block 7.
CCS(=O)(=O)Nc1ccc2c(c1)C(=O)N(C)[C@H]1CC[C@H](CC(=O)NCCOC)O[C@@H]1CO2 was read as PAX8 reporter -6.
O=C(NC(c1ccccc1)c1ccc2ccccc2n1)C1CCN(CCOc2ccc(Cl)cc2Cl)CC1 (stereo not given) was read as Shn3 inh set2 -17, Peg3 promoter 102*, HIF-2a block 19 and PAX8 reporter 22.
For CC(C)NC(=O)Nc1ccc2c(c1)CC(=O)N([C@@H](C)CO)C[C@@H](C)[C@H](CN(C)S(=O)(=O)c1cn(C)cn1)O2 the results were PAX8 reporter 13.
CCc1ccc(NC2=CC(=O)C(=O)c3ccccc32)cc1 was read as MITF TRPM1 inh 104*, Shn3 inh set2 33, Peg3 promoter 6, LMP1 NFkB inh -29, HIF-2a block -112 and PAX8 reporter -103.
Screening CC(=O)Nc1ccc(S(=O)(=O)/N=C2\C(=O)c3ccccc3C([O-])=C2n2cc[n+](-c3ccccn3)c2)cc1 returned MITF TRPM1 inh 48, Peg3 promoter -2, LMP1 NFkB inh 39, HIF-2a block -9 and PAX8 reporter 49.
Screening Clc1ccc2c(NCCNC3CCCCC3)ccnc2c1 returned MITF TRPM1 inh 95*, Shn3 inh set2 45, Peg3 promoter 84*, LMP1 NFkB inh 2, HIF-2a block -36 and PAX8 reporter 35.
Screening O=C(/C=C1\NC2(CCCC2)Cc2ccccc21)C(=O)N/N=C/c1ccc(O)c(O)c1 returned MITF TRPM1 inh 20, Shn3 inh set2 50, Peg3 promoter 57*, LMP1 NFkB inh -16, HIF-2a block 20 and PAX8 reporter 53.
Screening COc1ccc(CNC(=O)/C=C/c2ccc(S(=O)(=O)NCc3ccco3)cc2)cc1OC returned MITF TRPM1 inh 6, Shn3 inh set2 -7, Peg3 promoter 25, LMP1 NFkB inh 11, HIF-2a block 10 and PAX8 reporter 28.
Screening N#C[C@@H]1[C@@H](c2ccc(-c3ccc(F)cc3)cc2)[C@@H](CO)N1c1nc(-c2ccccc2)cs1 returned PAX8 reporter -8.
`CCN(CC)c1nc(-c2ccccc2)nc2ccccc12` gave MITF TRPM1 inh 6, Shn3 inh set2 -6, Peg3 promoter 7, LMP1 NFkB inh 4, HIF-2a block 8 and PAX8 reporter 26.
`Cc1ccccc1-c1ccc2c(c1)O[C@H](CN(C)C(=O)Nc1ccc(C(F)(F)F)cc1)[C@H](C)CN([C@@H](C)CO)S2(=O)=O` gave PAX8 reporter 77*.
Cc1cc(C(=O)CCl)c(C)n1-c1ccon1 was read as MITF TRPM1 inh 57, Shn3 inh set2 20, Peg3 promoter 53*, LMP1 NFkB inh 4, HIF-2a block -1 and PAX8 reporter -5.
Screening CN1C(=O)c2cc(NC(=O)C3CCC3)ccc2OC[C@H]2O[C@@H](CC(=O)NCC3CCCCC3)CC[C@H]21 returned PAX8 reporter 0.
Screening CN1c2ccc(-c3ccccc3)cc2[C@H]2[C@H](CCN2C(=O)NC2CCCCC2)[C@@H]1CO returned PAX8 reporter 89*.
Cc1ccc(S(=O)(=O)N(C)C[C@@H]2Oc3ccc(NC(=O)Nc4ccccc4)cc3C(=O)N([C@@H](C)CO)C[C@@H]2C)cc1 was read as PAX8 reporter 23.
For Cc1ccc(S(=O)(=O)N2C[C@H](O)COC[C@@H]3O[C@@H](CC(=O)NCc4ccc(Cl)c(Cl)c4)CC[C@H]32)cc1 the results were PAX8 reporter 38.
Screening CN(C)CCCN(C(=O)CCOc1ccccc1)c1nc2c(F)cccc2s1 returned MITF TRPM1 inh 16, Shn3 inh set2 9, Peg3 promoter 50*, LMP1 NFkB inh 34, HIF-2a block 23 and PAX8 reporter 87*.
For COc1ccc(C(=O)CCN2CCN(c3ccccc3F)CC2)cc1 the results were MITF TRPM1 inh -1, Shn3 inh set2 -2, Peg3 promoter -3, LMP1 NFkB inh 5, HIF-2a block 3 and PAX8 reporter 78*.
Screening COc1cccc(NC(=O)CSc2nnc(-c3cc(C)n(-c4ccccc4)c3C)o2)c1 returned MITF TRPM1 inh 17, Shn3 inh set2 34, Peg3 promoter -77, LMP1 NFkB inh 26, HIF-2a block 42* and PAX8 reporter -98.
COc1ccc2c(c1OC)C(=O)O[C@@H]2[C@H]1c2c(cc3c(c2OC)OCO3)CCN1C was read as MITF TRPM1 inh -11, Shn3 inh set2 1, Peg3 promoter -1, LMP1 NFkB inh -2 and HIF-2a block 8.
Screening Cc1c(N=Nc2c(-c3ccc([N+](=O)[O-])cc3)[nH]n(C(N)=S)c2=O)cccc1[N+](=O)[O-] returned MITF TRPM1 inh 62*, Shn3 inh set2 16, Peg3 promoter 16, LMP1 NFkB inh 33, HIF-2a block 4 and PAX8 reporter 22.
`CCCCCCCn1c2c(c(=N)c3c1CCC3)CCCC2` gave MITF TRPM1 inh 68*, Shn3 inh set2 44, Peg3 promoter 31, LMP1 NFkB inh 41*, HIF-2a block 16 and PAX8 reporter 94*.
`COc1cccc(-c2cccc(NC(=O)C3CCN(Cc4cccc(C)n4)CC3)c2)c1` gave MITF TRPM1 inh 5, Shn3 inh set2 8, Peg3 promoter 13, LMP1 NFkB inh -1 and HIF-2a block 6.
Cc1nnsc1C(=O)N/N=C/c1ccccc1 was read as MITF TRPM1 inh -1, Shn3 inh set2 2, Peg3 promoter -13, LMP1 NFkB inh 4, HIF-2a block 5 and PAX8 reporter 5.

Assay outcomes from PubChem BioAssay.
